High-throughput results from PubChem.
Most compounds without a hit are left out; they make up all but 3.8% or so of the library.
A549 viability: kills or reduces viability of A549 cells in Nrf2 counter-screen; Potency, µM (highest dose often 46 µM), for inactives: at the top dose activity change, negative = cytotoxicity, actives largely listed as inhibitors; A549 ARE-Fluc cells, CellTiter-Fluor viability, 18-24 h; AID 504648; 390,000 tested, 0.16% active; also: % is scaled to controls: 0 for no effect and ±100 for the full control effect
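Cytotoxicity counterscreen: CellTiter-Fluor fluorescence was measured in A549 ARE_Fluc cells after 18-24 h of compound exposure in a concentration series. The subsequent BugLite luminescent read reports ARE-luciferase activity.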
Nrf2 ARE act: activates Nrf2 signaling | 410,000 tested, 0.31% active | AREc32 ARE-luciferase reporter (MCF7-derived line), luminescence, 24 h | Potency, µM (highest dose often 46.1 µM), inactives show at the highest dose activation, usual class: activators; also: % of control where 0% means no effect; nearly all actives have a fitted effect of over 65% in size
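ARE-driven firefly luciferase activity in AREc32 cells measured after a 24 hr compound exposure at 37 deg C, using Steady-Glo reagent and a 30 min room-temperature hold.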
mIDH1 inhibitor: inhibitors of human mutant IDH1 R132H | 390,000 tested, 0.093% active | O75874 | Potency, µM (top dose mostly 76.6 µM), for the others: at the top dose activity change, negative = inhibition, usual class: inhibitors | IDH1-R132H enzyme, NADPH consumption, diaphorase/resazurin fluorescence; also: % is scaled to controls: 0 for no effect and ±100 for the full control effect; nearly all actives have a fitted effect of over 65% in size
Target sequence (O75874 whole entry R132H, stated change not applied): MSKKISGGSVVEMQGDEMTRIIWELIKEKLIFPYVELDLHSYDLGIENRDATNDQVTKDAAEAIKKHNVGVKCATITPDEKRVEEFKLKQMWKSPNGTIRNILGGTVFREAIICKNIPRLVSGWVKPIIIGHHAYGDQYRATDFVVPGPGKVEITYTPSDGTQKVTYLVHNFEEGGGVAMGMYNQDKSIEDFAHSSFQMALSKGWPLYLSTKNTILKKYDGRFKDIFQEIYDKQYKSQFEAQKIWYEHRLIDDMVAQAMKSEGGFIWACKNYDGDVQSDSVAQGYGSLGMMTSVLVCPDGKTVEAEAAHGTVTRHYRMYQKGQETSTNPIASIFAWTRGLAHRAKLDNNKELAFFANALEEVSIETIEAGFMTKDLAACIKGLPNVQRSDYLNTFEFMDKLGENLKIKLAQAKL
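IDH1-R132H (0.5 ug/mL) preincubated 30 min with compound, then NADPH (0.016 mM) and alpha-KG (2 mM) added; 80 min at RT, pH 7.5. Remaining NADPH coupled via diaphorase/resazurin to fluorescence (540/590 nm); concentration-response curves normalized to no-enzyme control.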
Nrf2 block: inhibitors of Nrf2 signaling; A549 ARE-Fluc reporter, luciferase luminescence, 18-24 h; Potency, µM (top dose mostly 46 µM), without a hit: at the top dose activity change, negative = inhibition, most hits filed as inhibitors; 360,000 tested, 2.1% active; AID 504444; also: % is scaled to controls: 0 for no effect and ±100 for the full control effect; nearly all actives have a fitted effect of over 60% in size
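In this cell-based qHTS, ARE-driven firefly luciferase in A549 cells reports Nrf2 activity; the luminescent signal after BugLite lysis is the measured value, with a prior CellTiter-Fluor read for cell health.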
ELG1 repair inh: inhibitors of ELG1-dependent DNA repair in HEK293T cells; 330,000 tested, 2.3% active; AID 504467; HEK293T ELG1-luciferase reporter, luminescence, 16 h; DNA damage induced by 5-fluorouridine; Potency, µM (top dose mostly 46.1 µM), without a hit: at the highest dose activity change, negative = inhibition, most hits filed as inhibitors; also: % is scaled to controls: 0 for no effect and ±100 for the full control effect; nearly all actives have a fitted effect of over 55% in size
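Luminescence from the luciferase reporter, measured 30 min after ONE-Glo reagent at room temperature, was the read-out. Beforehand, 2,000 cells per well were exposed for 16 hr at 37 °C to 5-fluorouridine together with compound or vehicle.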
An asterisk follows results filed as active; ? = inconclusive; / = no result shown; [ ] = dose if it differs, or a comment. Calls follow the shape of the dose curve; as a rule, active = well fitted curve in the direction sought with a large enough effect; inconclusive = small, poorly fitted or top-dose-only effect, or another doubt; inactive = no such curve, though single readings can be large; an effect the other way counts as inactive or inconclusive. Potency is read from the fitted curve at half-maximal effect.

SMILES	A549 viability	Nrf2 ARE act	mIDH1 inhibitor	Nrf2 block	ELG1 repair inh
CCOC(=O)N1CCN(C(=O)c2ccc(Oc3ccc([N+](=O)[O-])cc3)cc2)CC1	-9%	4%	-4%	26µM*	?
CCOc1ccccc1CNc1ncnc2ccc(-c3c(C)noc3C)cc12	0%	26%	/	16µM*	29%
CC(=O)n1cc(N(C(=O)CCl)c2ccc([N+](=O)[O-])cc2)c2ccccc21	-8%	0%	-1%	-27%	23µM*
COc1cccc(NC(=O)c2oc3ccccc3c2NC(=O)C(C)(C)C)c1	-3%[1.84 µM]	0%	-5%	9.2µM*	?
COc1cccc(-n2c(C)nc3c(cnn3-c3ccc(C)cc3)c2=O)c1	-3%	3%	-3%	?	?
COc1ccc(S(=O)(=O)N2CCOC2CNC(=O)C(=O)NCCc2c[nH]c3ccccc23)cc1 (stereo not drawn)	-8%	0%	-5%	7.3µM*	?
COc1ccc(N2CCN(C(=O)c3ccc(COc4ccc([N+](=O)[O-])cc4)o3)CC2)cc1	-18%	0%	5%	23µM*	21µM*
CN(CC(=O)Nc1ccc(F)c(F)c1F)C(=O)/C=C/c1ccc(Cl)cc1	3%	0%[9.22 µM]	-2%	-16%	16%
CCOC(=O)c1c(NC(=O)CSc2nc3cc(Cl)ccc3c(=O)n2Cc2ccco2)sc(C(=O)N(C)C)c1C	-11%	0%	-8%	?	3.3µM*
Cc1ccc(-n2nc3c(N4CCC(C(=O)N5CCCCC5)CC4)nnc(C)c3c2C)cc1	-19%	6%	0%	-24%	/
Cc1nc(N2CCOCC2)c2c(C)c(C(=O)Nc3ccccc3C(F)(F)F)sc2n1	0%	0%	5%	-25%	16µM*
CCCNC(=O)C1CCC(Cn2c(=O)c3sccc3n(CC(=O)NCc3cccc(OC)c3OC)c2=O)CC1 (stereo not drawn)	-1%	0%	1%	-27%	/
O=C(Nc1nc2c(F)cc(F)cc2s1)c1ccc(S(=O)(=O)N2CCc3ccccc32)cc1	?	0%	-4%	/	/
CC(=O)Nc1ccc(S(=O)(=O)Nc2cc(S(=O)(=O)N3CCCCC3)ccc2O)cc1	2%	0%	20%	12%	14%
O=C(Nc1cccc(C(=O)OCc2cc(=O)n3c4c(sc3n2)CCCC4)c1)c1cccc(F)c1	3%	5%	-11%	/	/
Cc1cccc(N2CCN(C(=O)C3CCCN(S(=O)(=O)c4cnc[nH]4)C3)CC2C)c1 (stereo not drawn)	-1%	0%	-1%	?	23µM*
CCOC(=O)c1cc(C(=O)NCc2ccc(Cl)cc2Cl)nn1C	-17%	0%	0%	21µM*	?
CC(C)c1ccc(C(O)P(=O)(OC2CCCCC2)OC2CCCCC2)cc1 (stereo not drawn)	?	0%	12%	16µM*	0%
Cc1nc(-c2cccc(NC(=O)c3cccc(S(=O)(=O)N4CCCC4)c3)c2)cs1	-17%	0%	14%	?	18µM*
Cc1ccc(-n2ncc(C(=O)Nc3ccc4c(c3)OCCO4)c2C2CCN(C(=O)OC(C)(C)C)CC2)cc1C	0%	3%	5%	-26%	/
CC1CN(S(=O)(=O)c2cccc(C(=O)N=c3sccn3C)c2)CC(C)O1 (stereo not drawn)	-18%	3%	3%	12µM*	-8%
Cc1ccc(Cl)cc1N1CCN(C(=O)CSc2cc(=O)n(C)c3ccccc23)CC1	-10%	3%	11%	16µM*	/
COc1ccc(NC(=O)c2ccc(-c3ccccc3)cc2)cc1NS(=O)(=O)c1ccc(F)cc1	-5%	0%	0%	15µM*	?
C#CC[N+](CC)(CC)CC#Cc1ccccc1	-2%	0%	7%	?	?
CCOC(=O)C1=C(Cc2ccc(F)cc2)C(=O)c2ccccc2C1=O	16µM*	9%	19%	/	?
CCOc1ccc(CCNC(=O)c2cc(-c3ccccc3)c(N3CCOCC3)s2)cc1OCC	5%	0%	-6%	?	16µM*
CC(=O)OCC(NC(=O)C1CCCN1C(=O)OC(C)(C)C)C1OC(n2cc(F)c(=O)[nH]c2=O)C(OC(C)=O)C1OC(C)=O (stereo not drawn)	0%	/	/	20%	/
CCSc1cc(C)nc2c(-c3ccccc3)cnn12	10%	16µM*	-16%	?	?
COc1ccc(-n2c(C)nc3c(cnn3-c3ccc(Cl)cc3)c2=O)cc1	-19%	0%	4%	?	18µM*
